The source of these data is paper PMC4336329 (PLoS ONE, 2015).

Hit rate of the full screen: of about 310,000 compounds, about 14,000 (4.5%) showed an effect of 50% or more. Effects have a minus sign here. This is one part of a sample in which strong results are shown more often than they occur.
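Also: peak tail current of the secondary pulse compared with the same well before compound.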

The target in this test is human ether-à-go-go-related gene (hERG) potassium channel (human, UniProt Q12809). Nature of the test: primary screen, population patch clamp on CHO cells stably expressing hERG; higher = less effect of the substance.
human ether-à-go-go-related gene (hERG) potassium channel, sequence (Q12809 whole entry, looked up): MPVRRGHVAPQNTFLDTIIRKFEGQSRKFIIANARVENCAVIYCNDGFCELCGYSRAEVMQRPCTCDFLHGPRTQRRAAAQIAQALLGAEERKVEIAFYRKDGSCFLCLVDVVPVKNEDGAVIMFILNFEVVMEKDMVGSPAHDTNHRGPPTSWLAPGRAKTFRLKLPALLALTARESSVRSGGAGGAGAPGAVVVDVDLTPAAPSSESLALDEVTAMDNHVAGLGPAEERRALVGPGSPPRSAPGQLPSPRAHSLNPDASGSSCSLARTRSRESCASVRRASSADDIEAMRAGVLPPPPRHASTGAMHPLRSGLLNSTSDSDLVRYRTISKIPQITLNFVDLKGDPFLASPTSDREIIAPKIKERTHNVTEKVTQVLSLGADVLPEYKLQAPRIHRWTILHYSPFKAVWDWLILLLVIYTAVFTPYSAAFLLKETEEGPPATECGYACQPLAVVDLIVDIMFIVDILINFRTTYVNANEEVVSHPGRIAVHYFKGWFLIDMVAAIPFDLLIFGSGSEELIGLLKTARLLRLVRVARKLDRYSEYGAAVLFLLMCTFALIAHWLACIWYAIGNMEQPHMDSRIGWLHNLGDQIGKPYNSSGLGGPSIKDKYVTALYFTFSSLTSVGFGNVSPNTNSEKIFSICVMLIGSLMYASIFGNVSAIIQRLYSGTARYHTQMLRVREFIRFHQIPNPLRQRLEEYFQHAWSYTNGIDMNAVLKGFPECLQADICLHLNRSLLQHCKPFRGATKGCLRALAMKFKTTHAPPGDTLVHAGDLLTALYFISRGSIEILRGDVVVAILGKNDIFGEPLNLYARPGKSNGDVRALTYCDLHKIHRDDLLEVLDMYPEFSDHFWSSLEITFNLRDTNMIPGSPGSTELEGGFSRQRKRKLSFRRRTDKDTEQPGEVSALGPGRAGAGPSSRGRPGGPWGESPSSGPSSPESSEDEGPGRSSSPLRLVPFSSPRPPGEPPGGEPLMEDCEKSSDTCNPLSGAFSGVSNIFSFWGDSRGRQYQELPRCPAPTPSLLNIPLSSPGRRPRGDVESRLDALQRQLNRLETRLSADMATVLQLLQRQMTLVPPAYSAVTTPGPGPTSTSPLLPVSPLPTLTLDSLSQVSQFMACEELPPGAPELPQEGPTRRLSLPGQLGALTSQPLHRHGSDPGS
As to `O=C(CN1C(=O)NC2(CCCC2)C1=O)OCCOc1cccc(Cl)c1`, the “hERG current change (%, negative = inhibition) at 10uM” value is given as -7.43%. For `S=C(c1c[nH]c2ccccc12)N1CCCC1`, the “hERG current change (%, negative = inhibition) at 10uM” value is 9.74%.

On to `O=C(CSc1nncn1-c1cccnc1)Nc1cccc([N+](=O)[O-])c1`, for which the “hERG current change (%, negative = inhibition) at 10uM” value is listed as 4.83%.

Take `O=C(NCc1cccc(F)c1)C1CCC(=O)N(CC2CCCCC2)C1` (stereo not drawn): the “hERG current change (%, negative = inhibition) at 10uM” value is on record as -9.08%.

For the compound `O=C(NCc1ccc2c(c1)OCO2)c1ccc2c(c1)C(=O)N(CC1CCCO1)C2=O` (stereo not drawn), the “hERG current change (%, negative = inhibition) at 10uM” value was 2.28%.

Consider `CC(C)N(C(=O)CSc1nc2ccccc2n1Cc1ccc(F)cc1)C(C)C`, for which the “hERG current change (%, negative = inhibition) at 10uM” value is -27.3%.

As to `COc1ccc(OCC(=O)NCCCN2CCOCC2)cc1`, the “hERG current change (%, negative = inhibition) at 10uM” value is 10.7%. On to `N#Cc1c(-c2ccc(Cl)cc2)ccnc1N1CCOCC1`, for which the “hERG current change (%, negative = inhibition) at 10uM” value was 3.33%. Take `CCC1CCCCN1CCCNC(=O)c1csc2c1CCCCC2` (stereo not drawn): the “hERG current change (%, negative = inhibition) at 10uM” value is recorded as -56.7%. With `COc1ccc(-n2cnnc2SCC(=O)N2CCN(c3ccccc3)CC2)cc1` the figure was -36.2%; with `CCCC[n+]1c2ccccc2cc2ccccc21.[I-]`, -32.9%; with `Cc1cccc(N2CCN(C(=O)c3cc4c(=O)[nH]c5ccccc5c4n3C)CC2)c1C`, 14.6%.

On to `CN(CC(=O)Nc1cccc(F)c1)C(=O)c1ccc(N2CCCCCC2)c([N+](=O)[O-])c1`, for which the “hERG current change (%, negative = inhibition) at 10uM” value is 17.9%. The same measure for `COC(=O)c1[nH]c2cc(OC)ccc2c1NC(=O)CCN1CCN(c2ccccc2)CC1`: -67%; for `O=S(Cc1cc(Oc2ccccc2)nc(-c2ccccc2)n1)c1ccccc1` (stereo not drawn): -7.69%. As to `C/C=C(/C)C(=O)O[C@@H]1c2c(ccc3ccc(=O)oc23)O[C@@H]1C(C)(C)OC(=O)/C(C)=C\C`, the “hERG current change (%, negative = inhibition) at 10uM” value is -0.936%. With `Cn1c(=O)c2ncn(CC(=O)Nc3nc(-c4ccc(Cl)cc4)cs3)c2n(C)c1=O` the figure was 12.1%. With `CN1CCN(NC(=O)c2ccc(Cl)cc2Cl)CC1` the figure was 0.116%. With `CN(C)CCN(C(=O)c1ccc(S(=O)(=O)N(C)c2ccccc2)cc1)c1nc2cc3c(cc2s1)OCO3.Cl` the figure was -2.57%; with `CC(C(=O)Nc1ccccc1-c1ccccc1)N1CCN(S(=O)(=O)c2ccccc2)CC1` (stereo not drawn), -14.3%. Take `Cc1cccc(NC(=S)N2CCN(S(=O)(=O)c3ccc(F)cc3)CC2)c1`: the “hERG current change (%, negative = inhibition) at 10uM” value was 16.7%.

Regarding `CCC1C(=O)CC(c2ccccc2)NC1c1ccccc1` (stereo not drawn), the “hERG current change (%, negative = inhibition) at 10uM” value is listed as -21.4%. The same measure for `CC(C)(C)OC(=O)NCCCC[C@H](NC(=O)c1[nH]cnc1C(=O)Nc1ccccc1)C(=O)OC(C)(C)C`: 15.6%; for `CCCCN(C)C(=O)c1nc2ccccn2c1CN1CCN(c2cnccn2)CC1`: -12.4%; for `Cc1ccc2cccc(Oc3ccc([N+](=O)[O-])cc3[N+](=O)[O-])c2n1`: -7.96%. The same measure for `COc1ccc(OC)c(NC(=O)COC(=O)CN2C(=O)NC3(CCCC3)C2=O)c1`: 7.58%; for `COc1cc(CN2CCC(C(=O)N3CCN(c4ccccc4F)CC3)CC2)ccc1O.O=C(O)C(=O)O`: -19.9%; for `Cc1cccc(NC(=O)/C(=C\c2ccco2)NC(=O)c2ccccc2)c1`: -22.4%. The same measure for `COc1ccc(/C=N/N2CCOCC2)cc1Cn1nc(C)c([N+](=O)[O-])c1C`: -10.8%; for `COc1ccc(C2=C(Nc3ccc(C)cc3)c3ccccc3C2=O)cc1`: 3.57%. On to `O=C(NCCc1c[nH]c2ccccc12)/C(=C/c1cccnc1)NC(=O)c1ccco1`, for which the “hERG current change (%, negative = inhibition) at 10uM” value is recorded as -64.7%. With `CCOc1ccccc1-c1noc(CCC(=O)Nc2cccnc2)n1` the figure was 9.94%; with `COc1cc(Cl)c(C)cc1Nc1ncccn1`, 4.73%; with `CC(=O)NS(=O)(=O)c1ccccc1`, 9.31%. The same measure for `Cc1ccccc1C(=O)NCCCn1ccnc1`: 18.3%. With `O=C(N/N=C/c1ccco1)c1ccc(NC(=O)C2CC2)cc1`, the “hERG current change (%, negative = inhibition) at 10uM” value is listed as 18.2%. With `CC(=O)Nc1ccc(Oc2cc(NC(C)=O)cc([N+](=O)[O-])c2)cc1` the figure was 6.36%; with `Cc1ccc(/C=N/NC(=O)NN(C)c2ncc(C(F)(F)F)cc2Cl)cc1`, -3.09%; with `COc1ccc(CN2CCN(Cc3ccccc3)C(CCO)C2)cc1OC` (stereo not drawn), -30.7%. Turning to `O=S(=O)(NCC1CCCO1)c1cccc(S(=O)(=O)N2CCCC2)c1` (stereo not drawn), the “hERG current change (%, negative = inhibition) at 10uM” value was -14%. On to `Cl.Clc1ccc(Cn2c(CN3CCCC3)nc3ccccc32)cc1`, for which the “hERG current change (%, negative = inhibition) at 10uM” value is recorded as -74.4%. On to `CC(C)CN(C(=O)CSc1n[nH]c(-c2cccs2)n1)C1CCS(=O)(=O)C1` (stereo not drawn), for which the “hERG current change (%, negative = inhibition) at 10uM” value is on record as -2.69%. For `Cc1nnc(N2C(=O)C(O)=C(C(=O)c3ccco3)C2c2cccc3ccccc23)s1` (stereo not drawn), the “hERG current change (%, negative = inhibition) at 10uM” value is -0.387%.

Consider `COc1ccc(N(CC(=O)NCc2ccc(Cl)cc2)S(=O)(=O)c2c(C)n[nH]c2C)cc1`, for which the “hERG current change (%, negative = inhibition) at 10uM” value is on record as -57.4%. The same measure for `O=C(OCC(=O)N1CCN(C(=O)c2ccco2)CC1)c1ccccc1C(=O)c1ccc(Cl)cc1`: -64.8%; for `COc1ccc(-c2[nH]ncc2CN(C)CCN2CCOCC2)cc1F`: 16.6%; for `Brc1cc2c(cc1/C=N/Nc1nc(N3CCOCC3)nc(N3CCOCC3)n1)OCO2`: -5%. The same measure for `Cn1c(CN2CCOCC2)nnc1SCC(=O)Nc1cccc(C(F)(F)F)c1`: -1.04%; for `COC(=O)COc1coc(CN2CCN(c3cccc(Cl)c3)CC2)cc1=O`: -11.4%; for `O=C(C1CCCN(S(=O)(=O)c2cccc3cccnc23)C1)N1CCN(c2ccc(F)cc2)CC1` (stereo not drawn): -67.5%. On to `COc1cc(C(=O)N2CCN(c3ccc([N+](=O)[O-])cc3)CC2)ccc1OCc1c(C)noc1C`, for which the “hERG current change (%, negative = inhibition) at 10uM” value is -60.2%.

Turning to `COc1ccc(C(=O)NCCc2ccc(C)cc2)cc1OC1CCN(C(C)=O)CC1`, the “hERG current change (%, negative = inhibition) at 10uM” value turned out to be -4.05%.

In the case of `CCn1c(=O)c(=O)[nH]c2cc(C(=O)NC(C)c3ccc(S(N)(=O)=O)cc3)ccc21` (stereo not drawn), the “hERG current change (%, negative = inhibition) at 10uM” value is 3.47%. With `COc1ccc(OC)c(CN2CCN(CCCc3ccccc3)C(CCO)C2)c1` (stereo not drawn) the figure was -68.6%; with `O=c1nc2n(c3c4c(sc13)CCC4)CCC2`, 5.51%. The same measure for `CCN(CC)CCNCc1cc(Cl)c(OCC(=O)Nc2ccccc2)c(OC)c1.Cl`: -62.5%; for `COc1ccccc1NC(=O)CCS(=O)(=O)c1cc2c(cc1Cl)NC(=O)CO2`: 1.94%; for `CCN(CC(=O)Nc1ccc(NC(C)=O)cc1)C(=O)COc1ccc2ccccc2c1`: -10.1%. The same measure for `CCN1CCN(CCCNC(=O)c2ccc(NC(=O)C3=C(C)OCCS3)cc2)CC1`: 17.6%. With `CCc1ccc(NC(=O)COc2cccc(-n3cnnn3)c2)cc1`, the “hERG current change (%, negative = inhibition) at 10uM” value was -68%. In the case of `c1ccc(-c2nc3nc4ccccc4nc3n2Cc2ccco2)cc1`, the “hERG current change (%, negative = inhibition) at 10uM” value was -61.2%.

On to `CSc1nc(-c2ccc(Cl)cc2)c(C#N)c(=O)[nH]1`, for which the “hERG current change (%, negative = inhibition) at 10uM” value is recorded as 13.1%. As for `CC(=O)c1ccc(NC(=O)c2cnn3c(C(F)F)cc(C4CC4)nc23)cc1`, the “hERG current change (%, negative = inhibition) at 10uM” value turned out to be 11.1%. For the compound `Cc1c(NC(=O)c2cc(-c3ccccc3)on2)c(=O)n(-c2ccccc2)n1C`, the “hERG current change (%, negative = inhibition) at 10uM” value was -27.7%.

Consider `CCCCC(NC(C)=O)c1nc2ccccc2[nH]1` (stereo not drawn), for which the “hERG current change (%, negative = inhibition) at 10uM” value is recorded as 23.1%. Take `CCn1cc(CN2CCCC(C(=O)Nc3cccc(-c4cc5ccccc5[nH]4)c3)C2)c(C)n1` (stereo not drawn): the “hERG current change (%, negative = inhibition) at 10uM” value was -14.4%.

`COc1ccc(CCN2C(=O)C3C4CC(C5C(C(=O)N/N=C\c6ccc(Cl)cc6)=NOC45)C3C2=O)cc1OC` (stereo not drawn): the “hERG current change (%, negative = inhibition) at 10uM” value is on record as -67.7%. With `COc1cccc(NC(=O)C2C3C=CC(C3)C2C(=O)O)c1` (stereo not drawn) the figure was 8.61%. Turning to `COc1cc(C(=O)NNC(=O)c2cc(C)[nH]n2)cc(OC)c1OC`, the “hERG current change (%, negative = inhibition) at 10uM” value worked out at 18.8%. With `O=C1COc2ccc(NC(=O)c3ccccc3C(=O)O)cc2N1`, the “hERG current change (%, negative = inhibition) at 10uM” value was 21.6%. As for `CCOC(=O)C1CCCN(CCSc2ccc(C)cc2)C1.Cl` (stereo not drawn), the “hERG current change (%, negative = inhibition) at 10uM” value was -28.3%. With `Cc1ccc(N(C)C(=O)C2CCCN2S(=O)(=O)c2ccc3c(c2)n(C)c(=O)c(=O)n3C)cc1` (stereo not drawn) the figure was -2.28%; with `CC(C)CCn1c(SCC(N)=O)nc2c1c(=O)n(C)c(=O)n2C`, 6.57%. Take `CCOC(=O)/C(C#N)=C/C=C1\C=Cc2ccccc2N1CC`: the “hERG current change (%, negative = inhibition) at 10uM” value is reported as 7.18%.

With `O=C(c1cn(-c2ccccc2)nc1-c1cccnc1)N1CCN(S(=O)(=O)c2cccc(F)c2)CC1`, the “hERG current change (%, negative = inhibition) at 10uM” value is recorded as -13.6%.

Take `COC(=O)CSc1cc(C)nc2ccc(OC)cc12`: the “hERG current change (%, negative = inhibition) at 10uM” value was 1.44%. With `CCOC(=O)c1[nH]c2ccccc2c1N=CN(CC)CC` the figure was -60.8%; with `COc1ccc(N2CCN(C(=O)C3CCCN(S(=O)(=O)c4c(C)noc4C)C3)CC2)cc1` (stereo not drawn), -59.9%.

Consider `Cc1cccc(NC(=O)CCN2CCN(C)CC2)c1.Cl`, for which the “hERG current change (%, negative = inhibition) at 10uM” value is listed as 6.48%. With `C#CCOCCOCCOCCNc1nc(N2CCN(C(=O)Cn3cc(CCO)nn3)CC2)nc(N2CCN(C(=O)[C@H]([C@@H](C)O)n3cc(CCCC[NH3+])nn3)CC2)n1.[Cl-]` the figure was 12.3%. The same measure for `O=C(/C=C/c1ccc(OCCCF)cc1)N1CCOCC1`: 1.61%. As for `COc1ccccc1C(=O)NCCNc1nc2cc(C)cc(C)c2cc1C#N`, the “hERG current change (%, negative = inhibition) at 10uM” value is listed as 13.3%. The same measure for `CN1CCCC(CC2Oc3ccccc3Sc3ccccc32)C1.O=C(O)C(=O)O` (stereo not drawn): -67%; for `O=C(CCN1C(=O)COc2ccccc21)NCCCN1CCN(c2ccc(F)cc2)CC1`: -63.7%; for `CCCCOc1ccc(C(=O)NCC(=O)N(C)CC(=O)Nc2ccc(N3CCOCC3)cc2)cc1`: -27.4%. Consider `Cc1ccc(OCCC(=O)OCC(=O)Nc2ccc3[nH]c(=O)[nH]c3c2)cc1`, for which the “hERG current change (%, negative = inhibition) at 10uM” value is on record as -20.3%. With `Cn1c(-c2ccc(Br)cc2)cnc1NCc1cccnc1` the figure was -41.3%. With `COCCCNC(=O)CSc1nc2ccccc2c(=O)n1CCCN1CCCCC1` the figure was 2.04%. With `CC(=O)Nc1ccc(NC(=O)c2oc3cc(C)c(C)cc3c2C)cc1` the figure was 7.5%; with `O=C(Nc1ccc(Cc2ccncc2)cc1)c1cc(F)c(F)cc1Cl`, -71.2%; with `COc1ccc(OCCCC(=O)NNC(=O)CCN2CCN(c3ccccc3)CC2)cc1`, 7.89%. For the compound `COc1ccc(N(C)S(=O)(=O)c2cccc(C(=O)NCC(c3ccco3)N3CCCC3)c2)cc1` (stereo not drawn), the “hERG current change (%, negative = inhibition) at 10uM” value was -33.9%. The same measure for `CC(=O)NCCC(=O)Nc1nc(-c2cccs2)c(-c2cccs2)s1`: -6.66%.
